The results in this text go back to PubChem BioAssay (NCATS).

Experiment [1] is described as follows: qHTS profiling for inhibitors of Plasmodium falciparum (3D7) proliferation (AID 743322).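 Further: infected erythrocytes exposed to compound for 72 h before lysis; 100% = DMSO vehicle wells and 0% = 0.29 µM artemisinin.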 Conditions: P. falciparum 3D7 proliferation; at 28.7 µM (top of the series). The gist of the method:
(§1)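 Parasite DNA was quantified by SYBR Green I fluorescence (ex 485, em 535 nm) after overnight lysis in saponin/Triton buffer at room temperature. Cultures at 0.3% parasitemia and 2.5% hematocrit were first exposed to compound for 72 h at 37 C; signals were normalised to artemisinin (0.29 uM) and vehicle wells.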
On the technique in general: In qHTS, concentration-response curves come from the screen itself.

Experiment [2] is described as follows: qHTS profiling for inhibitors of Plasmodium falciparum (DD2) proliferation (AID 743323). As to conditions: lower = more inhibition; at 28.7 µM (top of the series). A digest of the protocol: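 Parasite proliferation measured via DNA-dye fluorescence, as uninfected erythrocytes lack DNA. Cultures at 0.3% parasitemia and 2.5% hematocrit incubated 72 h with compound; signal scaled between vehicle and 0.29 uM artemisinin wells.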

The nature of experiment [3]: qHTS profiling for inhibitors of Plasmodium falciparum (HB3) proliferation (AID 743324).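 Further: 100% = DMSO vehicle wells and 0% = artemisinin-treated control wells.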 As to conditions: Plasmodium falciparum HB3 blood-stage proliferation; at 28.7 µM (top of the series). A digest of the protocol: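 SYBR Green fluorescence (485 ex/535 em) of lysed cultures, incubated overnight at room temperature in the dark, quantifies parasite DNA. Infected erythrocytes at 0.3% parasitemia and 2.5% hematocrit were exposed 72 h; values normalized to DMSO and 0.29 uM artemisinin controls.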

Experiment [4] is described as follows: qHTS profiling of the MIPE4 collection as inhibitors of Plasmodium falciparum (3D7) proliferation (AID 743344). As to conditions: P. falciparum 3D7 in erythrocytes, SYBR Green DNA fluorescence, 72 h; at 28.5 µM (top of the series) unless noted. A digest of the protocol:
as §1

A short description of experiment [5]: qHTS profiling of the MIPE4 collection as inhibitors of Plasmodium falciparum (DD2) proliferation (AID 743345). Conditions: P. falciparum Dd2 in erythrocytes, SYBR Green DNA, 72 h; at 28.5 µM (top of the series) unless noted. A digest of the protocol:
as §1

Experiment [6] can be described thus: qHTS profiling of the MIPE4 collection as inhibitors of Plasmodium falciparum (DD2) proliferation (Rep 2) (AID 743346). As to conditions: P. falciparum Dd2 in erythrocytes, SYBR Green DNA, 72 h; at 28.5 µM (top of the series) unless noted. A digest of the protocol:
as §1

Experiment [7] in a line: qHTS profiling of the MIPE4 collection as inhibitors of Plasmodium falciparum (HB3) proliferation (AID 743347).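 Further: plate controls were DMSO vehicle wells for no effect and artemisinin wells for full effect.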 Conditions: P. falciparum HB3 in erythrocytes, SYBR Green DNA, 72 h; at 28.5 µM (top of the series) unless noted. A digest of the protocol:
as §1

Experiment [8] can be described thus: High-throughput drug toxicity screening in the BPDCN cell line Gen2.2 (AID 1224824).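 Further: cells exposed to compounds for 48 h before reading.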 As to conditions: Gen2.2 BPDCN cells; at 45.8 µM (top of the series) unless noted. The gist of the method: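 Seed 500 exponentially growing Gen2.2 cells/well; add compounds by pin tool; incubate 48 h, 37 °C, 5% CO2; add CellTiter-Glo, 15 min RT; read luminescence. % activity vs DMSO (100%) and bortezomib (0%).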

Experiment [9] in a line: High-throughput drug toxicity screening in the BPDCN cell line Cal-1 (AID 1224825). Conditions: Cal-1 BPDCN cell viability, qHTS; at 45.8 µM (top of the series) unless noted. The gist of the method: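 CellTiter-Glo luminescence after 48 h compound exposure; percent activity scaled with DMSO as 100% and bortezomib (9.2 uM final) as 0%. Cal-1 cells seeded at 500/well in RPMI, 10% FBS, no phenol red.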

With `CC(=O)c1c(C)c2cnc(Nc3ccc(N4CCNCC4)cn3)nc2n(C2CCCC2)c1=O`, the remaining parasite growth % (stronger effect = lower value) in experiment [1] stood at 0.348%. In experiment [2], this molecule showed an activity, percent of control of 4.74%. For the same molecule, the remaining proliferation (% of control), lower = more inhibition in experiment [3] was 0.446%. The same molecule displayed a parasite growth, % of DMSO control in [4] of 5.54%. Besides, the parasite growth remaining, % of DMSO control (lower = more inhibition) in [5] was determined as 6.84%. In addition, the parasite growth, % of control (lower = inhibition) in [6] turned out to be 9.82%. Moreover, in [7], the growth, % of control amounted to 2.45%. In [8], the cell viability, % of control (lower = more cytotoxic) is 8.1%. The viability (% of control) in experiment [9] came out at 3.89%.

With `Cc1cnc(-c2cnc(NCCNc3ccc(C#N)cn3)nc2-c2ccc(Cl)cc2Cl)[nH]1`, the remaining parasite growth % (stronger effect = lower value) in experiment [1] was 89%. This molecule came in with an activity, percent of control in [2] of 90.2%. Further, the remaining proliferation (% of control), lower = more inhibition in experiment [3] worked out at 53.7%. For the same molecule, the parasite growth, % of DMSO control in [4] was 34.7%. In addition, in experiment [5], the parasite growth remaining, % of DMSO control (lower = more inhibition) amounted to 76.5%. Also, the parasite growth, % of control (lower = inhibition) in [6] was determined as 40.9%. The molecule further returned a growth, % of control in experiment [7] of 27.2%. Further, in experiment [8], the cell viability, % of control (lower = more cytotoxic) is 229%. In addition, the viability (% of control) in experiment [9] was 38.3%.

As to `CC(C)(C)c1cc(NC(=O)Nc2ccc(-c3cn4c(n3)sc3cc(OCCN5CCOCC5)ccc34)cc2)no1`, in experiment [1], the remaining parasite growth % (stronger effect = lower value) is -1.57%. In addition, the activity, percent of control in experiment [2] stood at 0.456%. In addition, in experiment [3], the remaining proliferation (% of control), lower = more inhibition is -0.226%. This molecule also yielded a parasite growth, % of DMSO control in [4] of 4.46%. Also, the parasite growth remaining, % of DMSO control (lower = more inhibition) in [5] came to 7.47%. The parasite growth, % of control (lower = inhibition) in experiment [6] is 15.2%. Besides, the growth, % of control in [7] is 2.53%. Besides, the cell viability, % of control (lower = more cytotoxic) in experiment [8] was found to be 252%. Moreover, in experiment [9], the viability (% of control) was determined as 75.9%.

Regarding `Cc1ccc(S(=O)(=O)Nc2cc(Cl)ccc2C(=O)Nc2nc(-c3ccccc3)cs2)cc1`, in experiment [1], the remaining parasite growth % (stronger effect = lower value) was determined as 11.7%. Also, the activity, percent of control in experiment [2] was 6.55%. Further, in experiment [3], the remaining proliferation (% of control), lower = more inhibition is 8.77%. This molecule came in with a parasite growth, % of DMSO control in [4] of 64.3%. For the same molecule, the parasite growth remaining, % of DMSO control (lower = more inhibition) in experiment [5] turned out to be 16.4%. The parasite growth, % of control (lower = inhibition) in [6] was found to be 21.2%. The molecule also registered a growth, % of control in [7] of 49.7%. For the same molecule, the cell viability, % of control (lower = more cytotoxic) in experiment [8] is 172%. Further, in experiment [9], the viability (% of control) was 96.8%.

For the molecule `N#Cc1c(O)c2c(-c3ccc(-c4ccccc4O)cc3)csc2[nH]c1=O`, in experiment [1], the remaining parasite growth % (stronger effect = lower value) is 93.3%. In experiment [2], this molecule registered an activity, percent of control of 96%. Moreover, the remaining proliferation (% of control), lower = more inhibition in [3] worked out at 87.6%. Besides, the parasite growth, % of DMSO control in experiment [4] was 70.3%. Also, the parasite growth remaining, % of DMSO control (lower = more inhibition) in experiment [5] came to 94.8%. Besides, in experiment [6], the parasite growth, % of control (lower = inhibition) was 47.7%. For the same molecule, the cell viability, % of control (lower = more cytotoxic) in [8] came to 185%. Further, in experiment [9], the viability (% of control) amounted to 108%.

Take `c1cc(-c2cnn3cc(-c4ccc(OCCN5CCCCC5)cc4)cnc23)ccn1`: the remaining parasite growth % (stronger effect = lower value) in experiment [1] was 6.04%. In [2], this molecule gave an activity, percent of control of 13.9%. In addition, the remaining proliferation (% of control), lower = more inhibition in experiment [3] was 12%. The same molecule returned a parasite growth, % of DMSO control in experiment [4] of 4.66%. In addition, in [5], the parasite growth remaining, % of DMSO control (lower = more inhibition) came to 6.66%. In addition, the parasite growth, % of control (lower = inhibition) in experiment [6] was 10.1%. In addition, the growth, % of control in [7] stood at 4.45%. For the same molecule, the cell viability, % of control (lower = more cytotoxic) in experiment [8] came to 2.64%. In addition, in experiment [9], the viability (% of control) was determined as 3.8%.

`CN(C)CC=CC(=O)Nc1cc2c(Nc3ccc(F)c(Cl)c3)ncnc2cc1O[C@H]1CCOC1`: the remaining parasite growth % (stronger effect = lower value) in experiment [1] was -0.281%. Moreover, the activity, percent of control in [2] was found to be 0.518%. Besides, in [3], the remaining proliferation (% of control), lower = more inhibition amounted to 0.188%. In experiment [4], this molecule registered a parasite growth, % of DMSO control of 6.72%. Also, the parasite growth remaining, % of DMSO control (lower = more inhibition) in [5] worked out at 7.96%. In addition, the parasite growth, % of control (lower = inhibition) in experiment [6] amounted to 9.26%. Besides, in experiment [7], the growth, % of control was found to be 8.85%. Also, the cell viability, % of control (lower = more cytotoxic) in experiment [8] worked out at 6.25%. Also, the viability (% of control) in [9] worked out at 5.7%.

For `CC(C)(O)CCc1ccc(OCc2cc(-c3cccc(OC(F)F)c3)c3ncccc3c2)cc1`, the remaining parasite growth % (stronger effect = lower value) in [1] was 37.5%. This molecule also had an activity, percent of control in experiment [2] of 37.1%. The remaining proliferation (% of control), lower = more inhibition in [3] worked out at 15.5%. Moreover, in experiment [4], the parasite growth, % of DMSO control came out at 111%. Also, in experiment [5], the parasite growth remaining, % of DMSO control (lower = more inhibition) was found to be 93%. Besides, in [6], the parasite growth, % of control (lower = inhibition) is 102%. This molecule also gave a growth, % of control in experiment [7] of 102%. Moreover, in [8], the cell viability, % of control (lower = more cytotoxic) was 132%. Further, in experiment [9], the viability (% of control) came to 75.3%.

`O=C(NCCS(=O)(=O)c1ccc(C(F)(F)F)cn1)c1ccc(Cl)cc1`: the remaining parasite growth % (stronger effect = lower value) in [1] was 98.8%. In experiment [2], this molecule displayed an activity, percent of control of 98.7%. For the same molecule, the remaining proliferation (% of control), lower = more inhibition in experiment [3] came out at 99.7%. Besides, the parasite growth, % of DMSO control in experiment [4] was 127%. The parasite growth remaining, % of DMSO control (lower = more inhibition) in [5] turned out to be 103%. Moreover, the parasite growth, % of control (lower = inhibition) in [6] turned out to be 82.3%. In [7], this molecule returned a growth, % of control of 84.8%. For the same molecule, the cell viability, % of control (lower = more cytotoxic) in experiment [8] worked out at 146%. For the same molecule, the viability (% of control) in experiment [9] worked out at 123%.
